molecular target: CaNbp2; experiment: SPOT peptide array binding signal intensity (averaged, normalized) (arbitrary units (background-subtracted, floor 0; scale differs between SH3 domains)); higher = stronger binding of the SH3 domain to the peptide
Summary of the method: (§1)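 Cellulose membranes carried synthetic 15-mer peptides with cysteines swapped for serines. These were incubated overnight at 4°C with 10 μg/ml of GST-fused SH3 domains from four yeast species in TBS-based blocking buffer. Binding signal, detected with anti-GST antibody and quantified in Genespotter, is the normalized, background-subtracted spot intensity averaged over replicates, in arbitrary units specific to each domain.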

With LFMKGTPEFPKSGFS as the binder, how does the “SPOT peptide array binding signal intensity” value read?
Its value is 611.

molecular target: CaRvs167; experiment: as above
Summary of the method: as §1

How did the “SPOT peptide array binding signal intensity” value turn out when LFMKGTPEFPKSGFS was run?
Its value is 75.

molecular target: CaRvs167-3; experiment: as above
Summary of the method: as §1

For LFMKGTPEFPKSGFS, which “SPOT peptide array binding signal intensity” value is on record?
Its value is 1.5.

molecular target: CaSho1; experiment: as above
Summary of the method: as §1

For LFMKGTPEFPKSGFS, which “SPOT peptide array binding signal intensity” value is on record?
Its value is 1200.

molecular target: CaSla1-D1-D2; experiment: as above
Summary of the method: as §1

LFMKGTPEFPKSGFS was tested. Which “SPOT peptide array binding signal intensity” value did it give?
Its value is 90.

molecular target: CaSla1-D3; experiment: as above
Summary of the method: as §1

LFMKGTPEFPKSGFS was tested. Which “SPOT peptide array binding signal intensity” value did it give?
The value was 289.

molecular target: ScAbp1; experiment: as above
Summary of the method: as §1

How did the “SPOT peptide array binding signal intensity” value turn out when LFMKGTPEFPKSGFS was run?
The value was 6.5.

molecular target: ScBbc1; experiment: as above
Summary of the method: as §1

How did the “SPOT peptide array binding signal intensity” value turn out when LFMKGTPEFPKSGFS was run?
The value was at most 0.

molecular target: ScBem1-D1; experiment: as above
Summary of the method: as §1

Which “SPOT peptide array binding signal intensity” value does the source give for LFMKGTPEFPKSGFS here?
Its value is 16.

molecular target: ScBzz1-D1; experiment: as above
Summary of the method: as §1

For LFMKGTPEFPKSGFS, which “SPOT peptide array binding signal intensity” value is on record?
Its value is 20.5.

molecular target: ScBzz1-D2; experiment: as above
Summary of the method: as §1

LFMKGTPEFPKSGFS was tested. Which “SPOT peptide array binding signal intensity” value did it give?
The value was 11.5.

molecular target: ScCyk3; experiment: as above
Summary of the method: as §1

For LFMKGTPEFPKSGFS, which “SPOT peptide array binding signal intensity” value is on record?
The value was 1.

molecular target: ScFus1; experiment: as above
Summary of the method: as §1

How did the “SPOT peptide array binding signal intensity” value turn out when LFMKGTPEFPKSGFS was run?
The value was 738.

molecular target: ScHof1; experiment: as above
Summary of the method: as §1

LFMKGTPEFPKSGFS was tested. Which “SPOT peptide array binding signal intensity” value did it give?
The value was at most 0.

molecular target: ScHse1; experiment: as above
Summary of the method: as §1

With LFMKGTPEFPKSGFS as the binder, how does the “SPOT peptide array binding signal intensity” value read?
The value was 17.5.

molecular target: ScLsb1; experiment: as above
Summary of the method: as §1

Which “SPOT peptide array binding signal intensity” value does the source give for LFMKGTPEFPKSGFS here?
Its value is 19.

molecular target: ScLsb2; experiment: as above
Summary of the method: as §1

LFMKGTPEFPKSGFS was tested. Which “SPOT peptide array binding signal intensity” value did it give?
Its value is at most 0.

molecular target: ScLsb3; experiment: as above
Summary of the method: as §1

Which “SPOT peptide array binding signal intensity” value does the source give for LFMKGTPEFPKSGFS here?
The value was 197.

molecular target: ScLsb4; experiment: as above
Summary of the method: as §1

How did the “SPOT peptide array binding signal intensity” value turn out when LFMKGTPEFPKSGFS was run?
Its value is 92.5.

molecular target: ScMyo3; experiment: as above
Summary of the method: as §1

Which “SPOT peptide array binding signal intensity” value does the source give for LFMKGTPEFPKSGFS here?
Its value is 21.

molecular target: ScMyo5; experiment: as above
Summary of the method: as §1

Which “SPOT peptide array binding signal intensity” value does the source give for LFMKGTPEFPKSGFS here?
The value was 2.

molecular target: ScNbp2; experiment: as above
Summary of the method: as §1

With LFMKGTPEFPKSGFS as the binder, how does the “SPOT peptide array binding signal intensity” value read?
Its value is 212.

molecular target: ScPex13; experiment: as above
Summary of the method: as §1

Which “SPOT peptide array binding signal intensity” value does the source give for LFMKGTPEFPKSGFS here?
Its value is 394.

molecular target: ScRvs167; experiment: as above
Summary of the method: as §1

How did the “SPOT peptide array binding signal intensity” value turn out when LFMKGTPEFPKSGFS was run?
Its value is 32.

molecular target: ScSho1; experiment: as above
Summary of the method: as §1

How did the “SPOT peptide array binding signal intensity” value turn out when LFMKGTPEFPKSGFS was run?
The value was 658.

molecular target: ScSla1-D1-D2; experiment: as above
Summary of the method: as §1

For LFMKGTPEFPKSGFS, which “SPOT peptide array binding signal intensity” value is on record?
Its value is 176.

molecular target: ScSla1-D3; experiment: as above
Summary of the method: as §1

With LFMKGTPEFPKSGFS as the binder, how does the “SPOT peptide array binding signal intensity” value read?
Its value is 490.

molecular target: SpAbp1-D1; experiment: as above
Summary of the method: as §1

For LFMKGTPEFPKSGFS, which “SPOT peptide array binding signal intensity” value is on record?
The value was 52.5.

molecular target: SpBbc1; experiment: as above
Summary of the method: as §1

How did the “SPOT peptide array binding signal intensity” value turn out when LFMKGTPEFPKSGFS was run?
Its value is at most 0.

molecular target: SpBzz1-D1; experiment: as above
Summary of the method: as §1

LFMKGTPEFPKSGFS was tested. Which “SPOT peptide array binding signal intensity” value did it give?
Its value is 140.

molecular target: SpBzz1-D2; experiment: as above
Summary of the method: as §1

How did the “SPOT peptide array binding signal intensity” value turn out when LFMKGTPEFPKSGFS was run?
Its value is 16.5.

molecular target: SpCyk3; experiment: as above
Summary of the method: as §1

For LFMKGTPEFPKSGFS, which “SPOT peptide array binding signal intensity” value is on record?
Its value is at most 0.

molecular target: SpHof1; experiment: as above
Summary of the method: as §1

How did the “SPOT peptide array binding signal intensity” value turn out when LFMKGTPEFPKSGFS was run?
Its value is 19.

molecular target: SpHof1-2; experiment: as above
Summary of the method: as §1

For LFMKGTPEFPKSGFS, which “SPOT peptide array binding signal intensity” value is on record?
The value was 18.8.

molecular target: SpHof1-3; experiment: as above
Summary of the method: as §1

How did the “SPOT peptide array binding signal intensity” value turn out when LFMKGTPEFPKSGFS was run?
The value was 78.

molecular target: SpHse1; experiment: as above
Summary of the method: as §1

LFMKGTPEFPKSGFS was tested. Which “SPOT peptide array binding signal intensity” value did it give?
The value was 335.

molecular target: SpLsb1; experiment: as above
Summary of the method: as §1

For LFMKGTPEFPKSGFS, which “SPOT peptide array binding signal intensity” value is on record?
Its value is at most 0.

molecular target: SpLsb4; experiment: as above
Summary of the method: as §1

Which “SPOT peptide array binding signal intensity” value does the source give for LFMKGTPEFPKSGFS here?
The value was 629.

molecular target: SpMyo1; experiment: as above
Summary of the method: as §1

For LFMKGTPEFPKSGFS, which “SPOT peptide array binding signal intensity” value is on record?
Its value is 22.8.

molecular target: SpNbp2; experiment: as above
Summary of the method: as §1

LFMKGTPEFPKSGFS was tested. Which “SPOT peptide array binding signal intensity” value did it give?
Its value is 100.

molecular target: SpPex13; experiment: as above
Summary of the method: as §1

For LFMKGTPEFPKSGFS, which “SPOT peptide array binding signal intensity” value is on record?
Its value is 28.

molecular target: SpRvs167; experiment: as above
Summary of the method: as §1

With LFMKGTPEFPKSGFS as the binder, how does the “SPOT peptide array binding signal intensity” value read?
Its value is 30.8.

molecular target: SpSla1-D1-D2; experiment: as above
Summary of the method: as §1

For LFMKGTPEFPKSGFS, which “SPOT peptide array binding signal intensity” value is on record?
Its value is 8.

molecular target: SpSla1-D3; experiment: as above
Summary of the method: as §1

LFMKGTPEFPKSGFS was tested. Which “SPOT peptide array binding signal intensity” value did it give?
Its value is 253.

Reference: the supplement of paper PMC4466140
